Most compounds without a hit are left out; they make up all but 2.6% or so of the library.
AI-2 QS modul: Vibrio harveyi AI-2 quorum sensing modulators, primary screen, JMH597 strain, luminescence/OD600 ratio; actives 0.4% (n = 300,000); AID 2094, 2009; activity change, % at 7.5 µM; Vibrio harveyi JMH597 AI-2 luminescence/OD600 ratio, 9 h; stronger effect = lower value; strain lacks LuxN and CqsS sensors; 0 = neutral-control median; in the data active = activity change below about -75%, passing the limit was not always enough;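 also: luminescence divided by OD600 gain over 9 h not by final OD600 alone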
PHOSPHO1 inh: PubChem AID 1565; recombinant PHOSPHO1, absorbance phosphatase assay; inhibition, % at 13.3 µM; actives 1.1% (n = 290,000); in the data active = inhibition above about 60%
Target sequence (Q8TCT1 whole entry, looked up): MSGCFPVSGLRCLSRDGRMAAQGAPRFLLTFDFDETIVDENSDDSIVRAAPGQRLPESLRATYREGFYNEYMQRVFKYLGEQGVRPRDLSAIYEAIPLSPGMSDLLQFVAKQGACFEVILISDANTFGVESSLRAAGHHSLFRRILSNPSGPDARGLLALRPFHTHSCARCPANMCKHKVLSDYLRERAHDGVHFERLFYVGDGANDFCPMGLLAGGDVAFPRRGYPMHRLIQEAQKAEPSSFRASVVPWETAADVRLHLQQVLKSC
PABP polyA inh: PABP poly(A) RNA binding inhibitors, primary screen, biochemical, fluorescence polarization, uHTS | calls only at 35 µM | actives 1% (n = 290,000) | Polyadenylate-binding protein 1 (Homo sapiens), P11940;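 also: calls also rest on retests at 20 µM and on dose response follow-up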
ABCB6 inh MLPCN: ABCB6 transporter inhibitors, primary screen, K562-ABCB6 cells, flow cytometry, MLPCN library; actives 0.19% (n = 360,000); fluorescence ratio to DMSO, % at 10 µM; ATP-binding cassette sub-family B member 6 (Homo sapiens), Q9NP58; K562-ABCB6 porphyrin accumulation, 1 h; stronger effect = lower value; AID 602162, 2011;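 active = fluorescence ratio to DMSO below 75%, the collection mean minus 3 SD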;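 also: signal is porphyrin accumulated inside mitochondria; 100% equals median channel fluorescence of DMSO control wells; lower ratio means ABCB6 inhibition with less porphyrin fluorescence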
eIF4H inh: human eIF4H binding inhibitors, primary screen, translation initiation inhibitor project, biochemical, uHTS, fluorescence polarization. AID 2012, 2009. actives 0.94% (n = 290,000). eIF4H fluorescence polarization binding assay. inhibition, % at 35 µM;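 also: calls also rest on retests at 20 µM and on dose response follow-up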
PABP1 MLLE inh: inhibitors of PABP1 MLLE–PAM2 peptide binding, primary screen, biochemical, fluorescence polarization, FITC-PAM2, GST-MLLE; inhibition, % at 20 µM; Polyadenylate-binding protein 1 (Homo sapiens), P11940; actives 0.36% (n = 360,000); in the data active = inhibition above about 35%, passing the limit was not always enough;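 also: plate controls were DMSO wells with GST-MLLE for no effect and wells lacking GST-MLLE protein for full effect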
ABCB6 blocker 1: ABCB6 transporter inhibitors, confirmation, K562-ABCB6 cells, flow cytometry, cherry pick 1 | ratio response (% of DMSO), % at 10 µM | K562-ABCB6 porphyrin accumulation, 1 h; stronger effect = lower value | shares compounds with ABCB6 inh MLPCN | 700 tested, under 10 active;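 active = repeat-averaged ratio response below 75% of DMSO, the collection mean minus 3 SD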;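 also: median porphyrin fluorescence at 575 nm with 488 nm excitation from mitochondria; lower ratio means less porphyrin signal so ABCB6 inhibition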
Active calls of the source: *; i = inactive; / = not tested or not shown. Unless noted, no rule for the calls is given here.

SMILES	AI-2 QS modul	PHOSPHO1 inh	PABP polyA inh	ABCB6 inh MLPCN	eIF4H inh	PABP1 MLLE inh	ABCB6 blocker 1
CC(=O)Nc1ccc(OC(=O)c2c(-c3ccccc3Cl)noc2C)cc1	32.3	1.0	i	70.0*	-5.4	28.5	99.0
OC(c1cccc(Cl)c1)c1ncc(-c2ccc(Oc3ccccc3)cc2)[nH]1 (centres undefined)	/	/	/	102.0	/	5.0	/
CCOC(=O)[C@]12CCC=C1N(Cc1ccc(Cl)cc1Cl)C(=O)[C@H](CC(=O)NCc1cccs1)C2	/	/	/	98.0	/	/	/
O=C(COc1ccccc1)N1CCN(C(=O)COc2ccccc2)CC1	16.2	28.0	i	68.0*	-14.0	-5.6	99.0
Cc1nn2c(N3CCN(C4CCCC4)CC3)cc(C(C)(C)C)nc2c1-c1ccccc1	28.4	9.7	i	57.0*	-3.5	13.7	104.0
CCOC(=O)[C@]12CCCC=C1N(Cc1ccc3c(c1)OCO3)C(=O)[C@H](CC(=O)N1CCN(C(=O)C3CC3)CC1)C2	/	/	/	104.0	/	/	/
O=C(c1ccc(NS(=O)(=O)c2ccccc2)cc1)N1CCN(c2ccccc2)CC1	/	/	/	87.0	/	-0.8	/
Cc1ccc(/C=C/C(=O)OCn2nnc3ccccc3c2=O)o1	-16.3	20.4	i	92.0	7.6	2.4	/
COc1ccc(OC)c(S(=O)(=O)N2CCN(c3ccccn3)CC2)c1	15.7	38.2	i	96.0	10.7	2.6	/
Cc1ccc(F)cc1C(=O)N1CCCC(c2cc(C(=O)Nc3ccccc3Cl)no2)C1 (centres undefined)	/	/	/	94.0	/	-0.4	/
CCOC(=O)N1CCN(C(=O)C[C@@H]2C[C@@]3(C(=O)OCC)CCCC=C3N(Cc3ccco3)C2=O)CC1	/	/	/	98.0	/	/	/
O=C(NCc1cccs1)c1nc2c(nnn2Cc2ccccc2Cl)c(=O)[nH]1	31.4	-3.2	i	70.0*	4.1	9.7	97.0
c1ccc(COc2cccc(-c3cc4nc(NCc5ccc6c(c5)OCO6)ccn4n3)c2)cc1	/	/	/	68.0*	/	-10.7	97.0
CC(NC(=O)COc1ccc(/C=N/NS(=O)(=O)c2ccccc2)cc1)c1ccccc1 (centres undefined)	0.2	18.3	i	69.0*	-7.7	-14.1	99.0
CC1(C)OC(=O)C2=C(C[C@@H](C3CC3)O[C@@H]2C2CC2)O1	/	/	/	106.0	/	/	/
COc1ccc(CNC(=O)CC[C@H]2O[C@@H](n3ccc(=O)[nH]c3=O)[C@H](O)[C@@H]2O)cc1	/	/	/	88.0	/	7.2	/
OC(c1ccc(F)cc1)c1nc(/C=C/c2ccccc2)cs1 (centres undefined)	/	/	/	61.0*	/	-3.3	98.0
O=Cc1c(Cl)nc2ccccn12	14.9	37.8	i	99.0	-0.1	9.0	/
CC(=O)c1cccc(-c2ccnc3c2CC(C(=O)Nc2ccc4c(c2)OCO4)O3)c1 (centres undefined)	/	/	/	98.0	/	-12.4	102.0
Clc1ccc(Cl)c(OCCN2CCCC2)c1	9.1	3.3	i	49.0*	12.2	-3.7	105.0
CCN1CCN(C(=O)CCc2nnc3ccc(N4CCC5(CC4)OCCO5)nn23)CC1	1.5	-20.1	i	95.0	1.4	6.5	102.0
O=C(Nc1nnc(C2CCCCC2)s1)C1CC(=O)N(c2ccccc2)C1 (centres undefined)	-3.8	22.4	i	106.0	-3.3	10.8	/
Nc1nc(NCc2ccccc2)nc(Nc2cccc(F)c2)c1[N+](=O)[O-]	31.6	-8.0	i	41.0*	2.2	0.8	101.0
CCc1ccccc1NC(=O)c1cc(=O)c2ccccc2o1	16.7	38.5	i	67.0*	-6.9	-9.1	101.0
CC(=O)/C(N=Nc1ccc2c(c1)OCO2)=C(\C)O	13.3	0.3	i	74.0*	10.6	-2.4	102.0
SMILES	AI-2 QS modul	PHOSPHO1 inh	PABP polyA inh	ABCB6 inh MLPCN	eIF4H inh	PABP1 MLLE inh	ABCB6 blocker 1
CC1(C(=O)NS(=O)(=O)c2ccc(C#N)cc2)CCN1C(=O)CCc1ccc(Cl)cc1Cl (centres undefined)	/	/	/	73.0*	/	-3.0	100.0
O=C(Cc1cccs1)N1CCC(c2nc3c(nnn3Cc3ccccc3)c(=O)[nH]2)CC1	10.2	7.2	i	99.0	-14.4	7.2	101.0
C/C=C(\C)CN1CCN(c2cccc(C)c2C)CC1	-0.9	48.9	i	24.0*	6.2	6.1	95.0
Cn1c(SCC(=O)NCc2ccc3c(c2)OCO3)nnc1C1COc2ccccc2O1 (centres undefined)	12.1	6.4	i	103.0	5.6	-1.3	/
CCn1c(SCC(=O)n2c(C)c(C)c3ccccc32)nnc1-c1ccco1	-2.8	-2.7	i	73.0*	-7.3	-5.4	99.0
O=C(NCc1ccc(F)cc1Cl)C1CCN(S(=O)(=O)N2CCC3(CC2)OCCO3)CC1	5.0	56.2	i	69.0*	-4.6	-11.9	96.0
Cc1ccc(CC(=O)Nc2nnc(-c3ccc(F)cc3)o2)c(C)c1	30.5	34.1	i	74.0*	-6.5	8.3	100.0
O=C(OCCO)c1c(C2=CCCCC2)oc2c1C(OCCO)CCC2 (centres undefined)	/	/	/	97.0	/	/	/
CCCOc1ccc(C(CC(=O)O)NC(=O)c2ccc3c(c2)OCO3)cc1 (centres undefined)	8.1	15.5	i	57.0*	12.7	-11.3	101.0
O=C(Nc1ccc2c(c1)OCCO2)C1c2ccccc2OCC(=O)N1CCc1c[nH]c2ccccc12 (centres undefined)	/	/	/	98.0	/	/	/
CCc1nc2ccc(C(=O)N(C)Cc3ccco3)cn2c1N(C)CCCc1ccccc1	/	/	/	98.0	/	4.7	/
CCC(=O)N1CCC1(C)C(=O)Nc1ccc2c(c1)CCN2C(C)=O (centres undefined)	/	/	/	92.0	/	-6.6	/
O=C(c1ccccc1)N1CCC(c2nc3c(nnn3Cc3ccccc3Cl)c(=O)[nH]2)CC1	6.6	11.3	i	98.0	6.5	-2.2	102.0
Cc1ccc(S(=O)(=O)N(C)C[C@H]2Oc3cc(C#Cc4ccccc4)ccc3S(=O)(=O)N([C@H](C)CO)C[C@@H]2C)cc1	/	/	/	98.0	/	-5.7	/
COc1ccc(NC(=O)C2Cc3c(-c4cccc(NC(C)=O)c4)ccnc3O2)cc1 (centres undefined)	/	/	/	102.0	/	8.0	103.0
O=C(O)c1cccc(Nc2c3ccccc3nc3ccccc23)c1	24.8	44.8	i	99.0	4.4	-1.8	/
C/C(=N\NC(=O)CCC(=O)N/N=C(\C)c1ccc(C)o1)c1ccc(C)o1	1.3	/	/	93.0	/	8.6	/
c1ccc(SCCc2ccncc2)cc1	4.6	44.8	i	93.0	23.9	15.7	/
O=C(NCc1ccc2c(c1)OCO2)c1nc(S(=O)(=O)Cc2ccccc2F)ncc1Cl	-26.1	22.4	i	103.0	-6.5	20.1	/
CCOc1ccc(N2C(=O)Cc3ccccc3C2=O)cc1	21.0	4.0	i	73.0*	-6.8	9.4	102.0

Bioassay records (PubChem BioAssay)
